The panel holds about 83,000 compounds, 20% with a hit somewhere; the sample as a whole holds those more often.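 A percent growth of 40 corresponds to 60% growth inhibition; 0 means no net growth; -100 means all cells died. Active threshold: below 10.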
Legend:
Assay in all cases: NCI-60 one-dose screen, 48 h (100 = growth as untreated, 0 = no growth, -100 = all killed)
HCT-15 colon = conditions: 10 µM unless noted
HT29 colon = conditions: 10 µM unless noted
SNB-75 CNS = conditions: 10 µM unless noted
SNB-19 CNS = conditions: 10 µM unless noted
U251 CNS = conditions: 10 µM unless noted
PC-3 prostate = conditions: 10 µM unless noted
SK-MEL-5 melanoma = conditions: 10 µM unless noted
UACC-62 melanoma = conditions: 10 µM unless noted
LOX IMVI melanoma = conditions: 10 µM
SK-MEL-28 melanoma = conditions: 10 µM unless noted
SK-MEL-2 melanoma = conditions: 10 µM unless noted
SN12C renal = conditions: 10 µM unless noted
UO-31 renal = conditions: 10 µM unless noted
TK-10 renal = conditions: 10 µM unless noted
ACHN renal = conditions: 10 µM unless noted
CAKI-1 renal = conditions: 10 µM unless noted
CCRF-CEM leukemia = conditions: 10 µM unless noted
MOLT-4 leukemia = conditions: 10 µM unless noted
A498 renal = conditions: 10 µM unless noted

Measured: growth

CC(=O)c1cccc(N(C)S(=O)(=O)c2ccc(C)cc2)c1
inactive: HCT-15 colon 57.2% | HT29 colon 72.1% | SNB-75 CNS 81.6% | SNB-19 CNS 96.8% | U251 CNS 87.4% | PC-3 prostate 85.2% | SK-MEL-5 melanoma 90.1% | UACC-62 melanoma 96% | LOX IMVI melanoma 82.3% | SK-MEL-28 melanoma 93.6% | SK-MEL-2 melanoma 94.2% | SN12C renal 103% | UO-31 renal 82.2% | TK-10 renal 90.4% | ACHN renal 107% | CAKI-1 renal 101% | CCRF-CEM leukemia 97.7% | MOLT-4 leukemia 94.9%

C1=NCCc2ccccc21
inactive: HCT-15 colon 107% | HT29 colon 117% | SNB-75 CNS 76.4% | SNB-19 CNS 109% | U251 CNS 92.9% | PC-3 prostate 87.7% | SK-MEL-5 melanoma 95.3% | UACC-62 melanoma 114% | LOX IMVI melanoma 100% | SK-MEL-28 melanoma 110% | SK-MEL-2 melanoma 99.7% | SN12C renal 102% | UO-31 renal 84.3% | TK-10 renal 119% | ACHN renal 101% | CAKI-1 renal 99.7% | A498 renal 59.9% | CCRF-CEM leukemia 96.8% | MOLT-4 leukemia 101%

CC(=O)OC/C(C)=C\CC(C)COC(C)=O (stereo not given)
inactive: HCT-15 colon 98.8% | HT29 colon 113% | SNB-75 CNS 81.5% | SNB-19 CNS 94.9% | U251 CNS 101% | PC-3 prostate 93.9% | SK-MEL-5 melanoma 104% | UACC-62 melanoma 101% | LOX IMVI melanoma 98.8% | SK-MEL-28 melanoma 94.6% | SK-MEL-2 melanoma 113% | SN12C renal 99.6% | UO-31 renal 87.7% | TK-10 renal 112% | ACHN renal 96.9% | CAKI-1 renal 96.3% | A498 renal 95.7% | CCRF-CEM leukemia 96.9% | MOLT-4 leukemia 111%

C=COC(=O)C(C)(C)C
inactive: HCT-15 colon 102% | HT29 colon 104% | SNB-75 CNS 90.4% | SNB-19 CNS 95.3% | U251 CNS 99.4% | PC-3 prostate 95.3% | SK-MEL-5 melanoma 99.9% | UACC-62 melanoma 99.9% | LOX IMVI melanoma 96.4% | SK-MEL-28 melanoma 108% | SK-MEL-2 melanoma 94.7% | SN12C renal 93.6% | UO-31 renal 84.5% | TK-10 renal 98.6% | ACHN renal 108% | CAKI-1 renal 92.2% | A498 renal 95.1% | CCRF-CEM leukemia 91.9% | MOLT-4 leukemia 92.5%

CCCCCCCCCCC(=O)CCCCCCCCCC
inactive: HCT-15 colon 99.7% | HT29 colon 104% | SNB-75 CNS 95.9% | SNB-19 CNS 109% | U251 CNS 101% | PC-3 prostate 97.8% | SK-MEL-5 melanoma 102% | UACC-62 melanoma 105% | LOX IMVI melanoma 94.6% | SK-MEL-28 melanoma 106% | SK-MEL-2 melanoma 111% | SN12C renal 102% | UO-31 renal 85.8% | TK-10 renal 98.8% | ACHN renal 96.7% | CAKI-1 renal 95% | A498 renal 107% | CCRF-CEM leukemia 90% | MOLT-4 leukemia 92%

CCOC(=O)C(CCC#N)(CCC#N)C(=O)OCC
inactive: HCT-15 colon 98.7% | HT29 colon 111% | SNB-75 CNS 80.9% | SNB-19 CNS 100% | U251 CNS 102% | PC-3 prostate 97.6% | SK-MEL-5 melanoma 102% | UACC-62 melanoma 103% | LOX IMVI melanoma 111% | SK-MEL-28 melanoma 107% | SK-MEL-2 melanoma 112% | SN12C renal 105% | UO-31 renal 95.2% | TK-10 renal 102% | ACHN renal 109% | CAKI-1 renal 102% | CCRF-CEM leukemia 94.7% | MOLT-4 leukemia 97.3%

CSc1nc2[nH]ncc2c(=O)[nH]1
inactive: HCT-15 colon 99.7% | HT29 colon 107% | SNB-75 CNS 103% | SNB-19 CNS 103% | U251 CNS 103% | PC-3 prostate 107% | SK-MEL-5 melanoma 92.8% | UACC-62 melanoma 107% | LOX IMVI melanoma 97.2% | SK-MEL-28 melanoma 106% | SK-MEL-2 melanoma 111% | SN12C renal 101% | UO-31 renal 101% | TK-10 renal 104% | ACHN renal 110% | CAKI-1 renal 103% | A498 renal 75.4% | CCRF-CEM leukemia 118% | MOLT-4 leukemia 110%

C=CCC(O)C=C (stereo not given)
inactive: HCT-15 colon 101% | HT29 colon 110% | SNB-75 CNS 99.3% | SNB-19 CNS 101% | U251 CNS 102% | PC-3 prostate 101% | SK-MEL-5 melanoma 102% | UACC-62 melanoma 104% | LOX IMVI melanoma 97.3% | SK-MEL-28 melanoma 105% | SK-MEL-2 melanoma 106% | SN12C renal 101% | UO-31 renal 83.1% | TK-10 renal 96.2% | ACHN renal 100% | CAKI-1 renal 97.4% | A498 renal 88.7% | CCRF-CEM leukemia 94.1% | MOLT-4 leukemia 91.4%

Reference: PubChem BioAssay (NCI)
